# In PubChem BioAssay (EPA / NIEHS):
# The source made the active and inactive calls. The calls were made as follows: active = hit-call score of the fitted dose curve at least 0.9, where 1 is the maximum; inactive = score below 0.9.
# Read-out: KRT18 (gene 3875)
# Assay: BSK_BF4T_Keratin818: BioMAP Diversity Plus: BF4T Assay for Keratin 818 Biomarker Activity (AID 2284266)
# Conditions: primary human bronchial epithelial cells with fibroblasts
# Method: BSK_BF4T is a cell-based, multiplexed-readout assay that uses bronchial epithelial cells and dermal fibroblasts, a human vascular primary cell, with measurements taken at 24 hours after chemical dosing in a microplate: 96-well plate.BSK_BF4T_Keratin818 is an assay component measured in the BSK_BF4T assay. It measures Keratin 8/18 antibody related to regulation of gene expression using ELISA technology.Data from the assay component BSK_BF4T_Keratin818 was analyzed at the endpoint, BSK_BF4T_Keratin818, in the positive analysis fitting direction relative to DMSO as the negative control and baseline of activity. Using a type of binding reporter, gain or loss-of-signal activity can be used to understand protein changes. To generalize the intended target to other relatable targets, this assay endpoint is annotated to the 'cell adhesion molecules' intended target family, where the subfamily is 'keratin'.
# The levels of cell surface (or secreted, indicated by the prefix "s") biomarker endpoints were measured by ELISA. Overt cytotoxicity to cells in confluent adherent cultures (all systems other than the BT system) was assessed by measuring total protein levels using sulforhodamine B (SRB) staining in parallel cultures at the time of biomarker measurements, indicated as SRB endpoints. For proliferation assays for adherent cell types, individual cell types are cultured at sub-confluence and relative cell numbers quantified by SRB staining at time points optimized for each system (48 h: 3C and CASM3C systems; 72 h: BT and HDF3CGF systems; 96 h: SAg system). SRB was performed by staining cells with 0.1% SRB after fixation with 10% TCA and reading wells at 560 nm.Viability and proliferation of PBMC (T cells) was quantified by Alamar Blue reduction for the SAg and BT systems. For PBMC viability (referred to as PBMC Cytotoxicity within the assay endpoint names), cells were plated (75,000/well in a 96-well plate) and then chemical samples added for 1 h before addition of activators, SEB and TSST-1 (20 ng/mL final concentration each). Cells were incubated for 90 h. Then, Alamar Blue (20 uL/well) (Invitrogen, Cat DAL1100) was added for 6 h, and the plates were read with a fluorescence microplate reader at 546/580 nm (excitation/emission). For PBMC proliferation, cells were plated and activated as above but incubated for only 16 h prior to addition of Alamar Blue. Plates were read after 6 h.
row,SMILES,outcome
1,OCCC(F)(F)C(F)(F)C(F)(F)C(F)(F)F,inactive
2,O=S(=O)(O)CCC(F)(F)C(F)(F)C(F)(F)C(F)(F)C(F)(F)C(F)(F)F,inactive
3,C[Si](C)(C)C(F)(F)C(F)(F)C(F)(F)F,inactive
4,O=C(Cl)C(F)(F)C(F)(F)C(F)(F)C(=O)Cl,inactive
5,FC(F)=C(F)C(F)(F)C(F)(F)C(F)(F)C(F)(F)C(F)(F)C(F)(F)F,inactive
6,FC(F)(F)C(F)(F)C(F)(F)C(F)(F)C(F)(F)C(F)(F)I,inactive
7,FC(F)(F)COC(OCC(F)(F)F)OCC(F)(F)F,inactive
8,NCC(F)(F)C(F)(F)C(F)(F)C(F)(F)F,inactive
9,OC(O)(C(F)C(O)(O)C(F)(F)F)C(F)(F)F,inactive
10,FC(F)C(F)(F)COCC1CO1 (stereo not given),inactive
